In the library only some 3% were active in any assay of this set; here they are far more common.
GRP78 ERSR act: ER stress response induction in glioma; U87-MG GRP78 promoter luciferase reporter, 16 h; Potency, µM, actives largely listed as activators; 0.02% of 420,000 active; AID 602332; note: series mostly up to about 76 µM; nearly all actives have a fitted effect of over 35% in size
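Stably transfected U87-MG glioma cells carrying a GRP78-based luciferase sensor; 16 h compound incubation. Luminescence end-point read 10 min after Bright-Glo addition at room temperature.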
DRD3 antagonist: D3 dopamine receptor (human) antagonism; P35462; D3R cells, DiscoveRx beta-arrestin luminescence, antagonist mode; hits give low values; max response, negative = inhibition, %; 2.5% of 360,000 active; in the data active = max response below about -50%; inconclusive = no clear call, values can overlap the other calls
Target sequence (P35462 whole entry, looked up): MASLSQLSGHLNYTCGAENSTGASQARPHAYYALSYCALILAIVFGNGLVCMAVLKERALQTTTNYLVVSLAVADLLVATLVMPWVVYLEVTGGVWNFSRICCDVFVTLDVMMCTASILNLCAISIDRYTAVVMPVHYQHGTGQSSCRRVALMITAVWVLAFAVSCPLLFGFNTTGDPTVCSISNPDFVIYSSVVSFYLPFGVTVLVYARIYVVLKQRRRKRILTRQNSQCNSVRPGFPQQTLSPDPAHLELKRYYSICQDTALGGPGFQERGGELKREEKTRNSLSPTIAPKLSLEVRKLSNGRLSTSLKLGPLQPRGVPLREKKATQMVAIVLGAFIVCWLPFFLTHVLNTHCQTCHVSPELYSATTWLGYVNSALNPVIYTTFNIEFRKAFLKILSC
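Cells expressing the human receptor were seeded at 1500 cells/well, incubated overnight at 37 degrees C in 5% CO2, then exposed to library compounds with dopamine controls for 90 minutes at 37 degrees C before luminescent detection.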
Nrf2 activator: activates Nrf2 signaling; AREc32 ARE-luciferase reporter (MCF7-derived line), luminescence, 24 h; Potency, µM (top dose mostly 46.1 µM), most hits filed as activators; 0.31% of 410,000 active; AID 624171; note: nearly all actives have a fitted effect of over 65% in size
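Steps: seed AREc32_Fluc cells (1000/well, 5% FBS OPTI-MEM); incubate overnight at 37 deg C; add 23 nL compound; incubate 24 hr; add Steady-Glo; hold 30 min RT; read luminescence.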
D3 ag: agonists of human D3 dopamine receptor. max activation, %. 0.58% of 410,000 active. D3R DiscoveRx beta-arrestin cells, luminescence, 90 min. AID 652048; in the data active = max activation above about 30%
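Agonist mode: compounds and dopamine controls were applied to plated cells for 90 min at 37 degrees C after an overnight attachment at 1500 cells/well. Luminescent read-out followed 30 - 60 minutes at room temperature with DiscoveRx detection reagent.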
Numbers stand for hits. Unless noted, calls come from the whole dose curve; as a rule, active = well fitted curve in the direction sought with a large enough effect; inconclusive = small, poorly fitted or top-dose-only effect, or another doubt; inactive = no such curve, though single readings can be large; an effect the other way counts as inactive or inconclusive.

Screening Oc1cc(-c2nc3ccccc3s2)cc2c1OCCN(Cc1cn[nH]c1-c1ccc(Cl)cc1)C2 returned GRP78 ERSR act inactive.
For O=C1N/C(=C\c2ccccc2)c2ccccc21 the results were GRP78 ERSR act inactive, DRD3 antagonist inactive, Nrf2 activator 8.91µM and D3 ag inactive.
Screening CSc1ccc(CNc2nnnn2C)cc1 returned GRP78 ERSR act inactive, DRD3 antagonist inactive, Nrf2 activator inactive and D3 ag 46.
`CCC[C@@H](CN1CCC[C@H]1CN1C(N)=NC[C@@H]1Cc1ccccc1)N1C[C@@H]([C@H](C)CC)N(CCCC2CCCC2)C1=N` gave GRP78 ERSR act inactive, DRD3 antagonist -97.1, Nrf2 activator inactive and D3 ag inactive.
Screening COc1cc(OC)cc(C(=O)N2CCCC(n3cc(C(=O)NCC(C)C)nn3)C2)c1 (centres undefined) returned GRP78 ERSR act inactive.
`Cc1ccnc(NC(c2ccsc2)c2ccc3ccc(C)nc3c2O)c1` (centres undefined) gave GRP78 ERSR act inactive, DRD3 antagonist -98.3, Nrf2 activator inconclusive and D3 ag inactive.
`CCCCCCn1c(CN2CCN(Cc3ccccc3)CC2)nc2c1c(=O)n(C)c(=O)n2C` gave GRP78 ERSR act inactive, DRD3 antagonist -52, Nrf2 activator inactive and D3 ag inactive.
COc1ccc(C(Nc2cc(C)ccn2)c2ccc3ccc(C)nc3c2O)cc1 (centres undefined) was read as GRP78 ERSR act inactive, DRD3 antagonist -77.2, Nrf2 activator inactive and D3 ag inactive.
O=c1[nH]cc(N=Cc2cc(Cl)cc(Cl)c2O)c(=O)[nH]1 was read as GRP78 ERSR act inactive, DRD3 antagonist -66.9, Nrf2 activator inactive and D3 ag inactive.
`CC(=O)Nc1ccc(-c2ccnc3c2CC(C)(C(=O)Nc2cccc(Oc4ccccc4)c2)O3)cc1` (centres undefined) gave GRP78 ERSR act inactive, DRD3 antagonist -66, Nrf2 activator inactive and D3 ag inactive.
For O=C(O)c1cc(Oc2ccc([N+](=O)[O-])cc2)cc(Oc2ccc([N+](=O)[O-])cc2)c1 the results were GRP78 ERSR act inactive.
Screening CC(C)(C)n1ncc2c(=O)n(Cc3ccccc3C(F)(F)F)cnc21 returned GRP78 ERSR act inactive.
CCc1ccc2c(c1)N(CC(C)CN(C)C)c1ccccc1S2 (centres undefined) was read as D3 ag inactive.
Screening CC1CC=CC2C1C(=O)N(Cc1ccccc1)C2c1ccc(-c2ccc(N(C)C)cc2)cc1F (centres undefined) returned GRP78 ERSR act inactive.
`O=C(c1cc(-c2ccco2)on1)N1CCc2ccccc2C1` gave GRP78 ERSR act inactive, DRD3 antagonist inactive, Nrf2 activator 14.1µM and D3 ag inactive.
Screening CCOC(=O)C1CCN(Cc2ccc(F)cc2F)CC1 returned GRP78 ERSR act inactive, DRD3 antagonist inconclusive, Nrf2 activator inactive and D3 ag inactive.
OC(COCc1ccc(Cl)cc1)CN1CCN(CC(O)COCc2ccc(Cl)cc2)CC1 (centres undefined) was read as GRP78 ERSR act inactive, DRD3 antagonist inactive, Nrf2 activator inactive and D3 ag inactive.
`Cc1c(C(=O)N2CCN(c3ncccn3)CC2)oc2c(Cl)cccc12` gave GRP78 ERSR act inactive, DRD3 antagonist inactive, Nrf2 activator inactive and D3 ag inactive.
`O=C(NC(c1ccc(F)cc1)c1ccc2ccccc2n1)C1CCN(CCOc2ccc(F)cc2)CC1` (centres undefined) gave GRP78 ERSR act inactive, DRD3 antagonist inconclusive, Nrf2 activator inactive and D3 ag inactive.
Screening COc1ccc(-c2cc(C(F)(F)F)nc(SCCC(=O)Nc3ccc(O)cc3)n2)cc1 returned GRP78 ERSR act inactive, Nrf2 activator inactive and D3 ag inactive.
Screening CCCCCCn1cc(C(=O)O)c(=O)c2ccccc21 returned GRP78 ERSR act inactive, DRD3 antagonist -63, Nrf2 activator inactive and D3 ag inactive.
Screening COc1ccccc1Oc1ccc(S(=O)(=O)NCc2ccccn2)cc1 returned GRP78 ERSR act inactive, DRD3 antagonist -78.9, Nrf2 activator inactive and D3 ag inactive.
For Clc1cccc(OCCN2CCN(CCOc3cccc(Cl)c3)CC2)c1 the results were GRP78 ERSR act inactive, DRD3 antagonist inactive, Nrf2 activator inactive and D3 ag 58.
Screening COc1cccc(C(=O)NC2CC3CCC(C2)N3Cc2ccccc2)c1 (centres undefined) returned GRP78 ERSR act inactive, DRD3 antagonist -108, Nrf2 activator inactive and D3 ag inactive.
`Cc1cc(SCC(=O)c2cccs2)n2nc(C)c(-c3ccc(Cl)cc3)c2n1` gave GRP78 ERSR act inactive, DRD3 antagonist inactive, Nrf2 activator inactive and D3 ag inactive.

Source: PubChem BioAssay
